The text below walks through data of the supplement of paper PMC10105736.

± gives the standard deviation of the averaged measurements.

What all share (test): MAPPIT interaction score (arbitrary units); higher = stronger binary interaction signal, active = hit call of the paper
In one test the target is Gs1. The conditions noted are these: pair source set: RRS.
For the next test, the target named is Fkbp39. The conditions noted are these: pair source set: Lit-BM-16.
A further test concerns the target Fkbp12. The settings on record: MAPPIT configuration: N-N; pair source set: DPIM.
Another test addresses Fer1HCH. The conditions noted are these: MAPPIT configuration: N-N; pair source set: Curagen_low_conf.
In a further test the target is mino. The conditions noted are these: MAPPIT configuration: N-N; pair source set: Lit-BS-16.
The target of a further test is GILT1. The settings on record: MAPPIT configuration: N-N; pair source set: Curagen_low_conf.
For a further test, the target named is Mad1. The settings on record: MAPPIT configuration: N-N; pair source set: screen_1.
The target in another test is Gem2. The conditions noted are these: MAPPIT configuration: N-N; pair source set: Lit-BM-16.
In another test the target is Smn. The settings on record: MAPPIT configuration: N-N; pair source set: screen_2.
The target of another test is Gnpnat. The conditions noted are these: MAPPIT configuration: N-N; pair source set: screen_1.
The next test concerns the target Jhbp2. The conditions noted are these: pair source set: RRS.
In another test the target is GILT3. The conditions noted are these: MAPPIT configuration: N-N; pair source set: Finley_Y2H.
In another test the target is FoxP. The conditions noted are these: MAPPIT configuration: N-N; pair source set: Curagen_high_conf.
The next test has as its target GluRIIC. The settings on record: MAPPIT configuration: N-N; pair source set: Lit-BS-16.
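Also: HEK293T cells with Epo stimulation, STAT-responsive firefly luciferase reporter, fold induction versus unstimulated cells divided by the larger fold induction of two negative controls lacking either bait or prey.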

B1: cactin (protein)
chain: MPKEKSKHRHRSRSRERRDHRSPDPRSSRNRDRDREREREKDRDHRDHRDKERDQRREREKDKSRDKKREHKSRRRRSSSSSSSPSSSTSSSVPGAPRSPLVKSPMKLLQTLEARRLVEQKDRQRKKEELKAHETPEEKRARRLREKQAKEQRRRERMGWDNEYQTYSNEDNPFGDSNLTSTFHWGKKLEVEGLSNLSTKTVEVLSLQKQLENRRELEKVKKRRQERELERQVREDDLMMQQRAKEAVQFREWQRQEDQFHLEQARLRSEIRIRDGRAKPIDLLAQYVAAGNEPLEECLEMQMHEPYVLLNGLPVEELEDLLVDIKVYEELEQGKHIDFWNDMITIVQDELQRQQKLEAENSSLNQRRDGIHQAVVKDVADIFRGKNAQQLEEMRHRIEAKISGRADGVDISYWESLLSQLKAHMARARLRDRHQALLREKLSLLKRENDNETLQEKVAPQVKEEEMETQDAEDPEVEEGSPEDEEDPLNELRKTVRLYQAGNYSPRYIREEDFTGRRAQNEDVDEPEAEGLLYEEEDDERRTQRQRLLILHPERVDNNQLTPQELRMRNEAKQGMQGDEAEFSVETTLDAVPQLATDKYRPRKPRYFNRVHTGFEWNKYNQTHYDMDNPPPKIVQGYKFNIFYPDLMDKSQTPQYFLTPCADNGDFAVLRFHTGPPYEDIAFKIVNREWEFSYKRGFRCQFHNNIFQLWFHFKRYRYRR
For the molecule B1, the MAPPIT interaction score in the test with Gs1 (MAPPIT configuration: N-C) was 0.448 (inactive); in the test with Gs1 (MAPPIT configuration: N-N), 0.325 (inactive).

B2: Fkbp39 (protein)
chain: MSMFWGLNMKPERKYSQTIIKSFHISGVALDKGQEAKLYLAAEKQEYIVATVTKAIPQVALDLNFSKGDRIMFYTAGDASVSLLGYLHDIDSEDDEDDDQMTIENLLNSKAIKNSKKSEDDEDENESGEEDEEDTDDDSQIIEEYESFLENGEEEDDDDVDEDNEESGEEDEQDSDDSEAEEEQPKAKVAKLSPGASAKKSGKEQNGVAKKEEAKQQQKKKEKPEAKKEQPKAKEPAKQQPASKDPRTITGGVKIVDQVVGKGEEAKQGKRVSVYYIGRLQSNNKTFDSLLKGKPFKFALGGGEVIKGWDVGVAGMKVGGKRVITCPPHMAYGARGAPPKIGPNSTLVFEVELKAVH
Consider B2, for which the MAPPIT interaction score with Fkbp39 (MAPPIT configuration: N-C) was 3.82 (active); with Fkbp39 (MAPPIT configuration: N-N) it was 2.59 ± 0.55.

B3: sigmar (protein)
chain: MADNVFKSHDIGLRAQKKILSRMATKNIAKTFIDGTTASLLDNLYRLCKMHTGNKAKAEKLIKNIIKIVIKIGVLHRNNQFSDEELQKAELFKRKFQNTQLSIISFYEVDFTFDLPYLQKSIAESQVALKSIVQPHLTEKSLGRIDEVFDFFGEEALLETAFRPDSPYREVMGKIVADINAAMETGDI
Take B3: the MAPPIT interaction score with Fkbp12 was -0.294 (inactive).

B4: Hn (protein)
chain: MYQRQVSFDKPTRVEDSAYIVEGVDIKEARNTCLLFSPKDSSLSSGALANILAIFKKHDINLVHIESRSSLRVPGYEFFVEADGKSGALGKAIEDVKEQCSYFNIISRDYKDNATAVPWFPRRIRDLDRFANQILSYGSELDADHPGFTDPEYRKRRKYFADIAYNYKHGEPLPHVDYTKEEIETWGIIFRNLTKLYKTHACREYNHVFPLLVDNCGFREDNIPQLEDVSNFLRDCTGFTLRPVAGLLSSRDFLAGLAFRVFHSTQYIRHPSKPMYTPEPDVCHELMGHVPLFADPAFAQFSQEIGLASLGAPDDYIEKLSTIFWFTVEYGVCRQEGELKAYGAGLLSSYGELEYCLTDKPQLKDFEPEVTGVTKYPITQFQPLYYVADSFETAKEKTIKFANSIPRPFGVRYNAYTQSVEVLDSKPQISNLMDNINSEFQILQNAVAKLRV
As to B4, the MAPPIT interaction score is 0.406 (inactive) with Fer1HCH and 0.808 (inactive) with mino.

B5: me31B (protein)
chain: MMTEKLNSGHTNLTSKGIINDLQIAGNTSDDMGWKSKLKLPPKDNRFKTTDVTDTRGNEFEEFCLKRELLMGIFEKGWERPSPIQEAAIPIALSGKDVLARAKNGTGKTGAYCIPVLEQIDPTKDYIQALVMVPTRELALQTSQICIELAKHLDIRVMVTTGGTILKDDILRIYQKVQLIIATPGRILDLMDKKVADMSHCRILVLDEADKLLSLDFQGMLDHVILKLPKDPQILLFSATFPLTVKNFMEKHLREPYEINLMEELTLKGVTQYYAFVQERQKVHCLNTLFSKLQINQSIIFCNSTQRVELLAKKITELGYCCYYIHAKMAQAHRNRVFHDFRQGLCRNLVCSDLFTRGIDVQAVNVVINFDFPRMAETYLHRIGRSGRFGHLGIAINLITYEDRFDLHRIEKELGTEIKPIPKVIDPALYVANVGASVGDTCNNSDLNNSANEEGNVSK
As for B5, the MAPPIT interaction score in the test with GILT1 is 0.228 (inactive); with Mad1, 0.203 (inactive).

B6: Smn (protein)
chain: MSDETNAAVWDDSLLVKTYDESVGLAREALARRLADSTNKREEENAAAAEEEAGEISATGGATSPEPVSFKVGDYARATYVDGVDYEGAVVSINEEKGTCVLRYLGYENEQEVLLVDLLPSWGKRVRREQFLIAKKDEDEQLSRPKASAGSHSKTPKSSRRSRISGGLVMPPMPPVPPMIVGQGDGAEQDFVAMLTAWYMSGYYTGLYQGKKEASTTSGKKKTPKK
For B6, the MAPPIT interaction score is 6.28 (active) with Gem2 and 6.24 (active) in the test with Smn.

B7: Gnpnat (protein)
chain: MVQLTEETYLYDPNLLLKLDFHRSPANFKPFISAANPGEPWMKVRPLKDTDYDRGFLQLLSQLTHVGNVNRTQFLTRFSQMKASGDYFVTVIEDTRKNEIIGAASLVIERKFIHNCAVRGRLEDVVVNDTYRGKQLGKLIVVTVSLLAEELGCYKMSLDCKDKLIKFYESLGYVAIPGNSNSMTIRYDEGPTLKRNATSAGSSGTVGDSCQTVSLDFAS
For the molecule B7, the MAPPIT interaction score with Gnpnat is 5.14 (active); in the test with Jhbp2 (MAPPIT configuration: N-C), -0.259 (inactive); in the test with Jhbp2 (MAPPIT configuration: N-N), 0.242 (inactive).

B8: fog (protein)
chain: MSPPNCLLAVLALTVFIGANNALPITSRPIEGNVQRMVWEDWVNLDPEQRNLTKEKKITAKSIFTLPFRHCPQGHTLFNQLCIPQSNIDPTDLVKQELILAGGSNGSPPPPPIGDYDYGDDEESEEIVYDLSVIPTAMQDGLPPSVGTGDQALPSEDAPLKFNIFEKKFPTGTGEHEEMPLPPDMAAATYAKNISTTPETSTSITPTSTTTFAVPSVPSGEASNRIPGGVDLLAAPSDAFSTSTTLSMPTSNTTTTSNKDIGQVESIVLPADQEHDGLVHLVTSSLSDNDSDDSSTTLNGFNAEADLAQLLKVDAFWPVYDGSIELLPPLFSHRKVAPPLSADQDVKTKHAVDAAEKVGAELEEEVGEEEVTATDILPSEEDEYTTETATTTGDTTVAEASMDTSTATSTSGQSSPHPPEEPEIDERENRLVLIKSKVQPVQLTTTTSATATTAADVANSSSSTDRFHYQHFVEDESSTTTATPEPSSSTPGDPIEQSDMPASDNDNLMTNTIGGRGDDDDDGGHKATSEIHVQQELRLINELVKGKQRQQHQPQKQQLEPTSTEITSALTSTSTEDATTTTTTTTAYTNWSKVMPQLGQSTSETAATTETVATSGQVNEISLTATSASTEVKHFSITNRSYRNSKIIREDRLTVEPEGIVESAASTESAGTAATTPNSSSNPDGYTPLWWLPSIGWRLDRHLDGNGEDQSLLLRFFSTFRGSNTAATTR
Take B8: in the test with GILT3, the MAPPIT interaction score was -0.488 (inactive).

B9: mats (protein)
chain: MDFLFGSRSSKTFKPKKNIPEGTHQYDLMKHAAATLGSGNLRNAVALPDGEDLNEWVAVNTVDFFNQINMLYGTITEFCTEETCGIMSAGPKYEYHWADGLTVKKPIKCSAPKYIDYLMTWVQDQLDDETLFPSKIGVPFPKNFHSSAKTILKRLFRVYAHIYHQHFTEVVTLGEEAHLNTSFKHFIFFVQEFNLIERRELAPLQELIDKLTAKDERQI
Turning to B9, the MAPPIT interaction score in the test with FoxP was 1.25 (inactive).

B10: cora (protein)
chain: MPAEIKPSAPAEPETPTKSKPKSSSSSHGKPALARVTLLDGSLLDVSIDRKAIGRDVINSICAGLNLIEKDYFGLTYETPTDPRTWLDLEKPVSKFFRTDTWPLTFAVKFYPPEPSQLKEDITRYHLCLQVRNDILEGRLPCTFVTHALLGSYLVQSEMGDYDAEEMPTRAYLKDFKIAPNQTAELEDKVMDLHKTHKGQSPAEAELHYLENAKKLAMYGVDLHPAKDSEGVDIMLGVCASGLLVYRDKLRINRFAWPKILKISYKRHHFYIKIRPGEFEQYESTIGFKLANHRAAKKLWKSCVEHHTFFRLMTPEPVSKSKMFPVFGSTYRYKGRTQAESTNTPVDRTPPKFNRTLSGARLTSRSMDALALAEKEKVARKSSTLDHRGDRNADGDAHSRSPIKNKKEKDADKEAKLREKKQKEKEEKERKEREKRELEEKKKAEKAAKAALAAGAAAGAAVNGNDELNDSNKSDKSSGRRGVGIFSSGRKSKSGSPSKDGKDKSGKDKDKEVGRLGLVVTSGLGDNQQDQNLDEAARNAAKNRGSTTPGVTRQYEYAVDNDGNTSPTRKSYTPGGFRYDQDPNSRKSGADGQEQLSPTSQQKKIGLAFNYAPGNENALKETAEKLKAGQLSPRTQDKLNRGQLSPKSRAKLLQDPLLSPTTRAKLQGSAVDAAAVPLSDSQKRSYSPTKGPQGYSSGAPGSYKPISDPTADFLESQRYNKEPGYVGPSKADVAAGLAGAAGSKKPGSPTKTGKGAPGAAAAAAAGAAGAAAAAAKPKKRRVKIMVITSKFDPSTKRIDAENGSIEHSTGILDPATGLIDTKYGVIDPKKGTLEALNTKTGKKEVFQGDVDGKTGNLHLVSGVADPKTGRLDDTLGQIVCITPQDNPVVELTVITSRIDPATGKIDTVNGDVERSLGVLNLDTGLLDTKYGEINTRTGELKAIDPKSGKIVVSKNVKVDPGTGQITILGIVDPKTNKIDPNQGRLIEVGQQIDPIVEVTSLAGKFDSKRNIIDPKTAQVETSGGQFDPKAGKIDTKYGQIDLVKHTITFNDPKSGKTVTRDIKIEPTTGQIVLKNQVNPKNNKPDKDYARIISLRIVQQRVDPATKAPITEVSASKDKDIVVDPKSNQIWVPTGATDPATKEQQYISSSVDPKTGYVITIYGYLDPKTNEIKKQTKLDPNTIKIEPTSGKIYTATGEVDQATGEPLYAATQVDPESGEVYTKLARVDPKTGKIVIVRILLISKTDERGRPEEIDPSTCEIDPVSGRVLKFFNKTVYVYNMIDPVTGEIVQVDPNDPRFAGARTTVTHTMTLTGEIDPVTGRIKSEYGDIDPNTGDIDPATAVTDPVTGKLILNYAQIDPSHFGKQAQVQTTTETVPITRQQFFDGVKHISKGALRRDSEGSSDDDMTAQYGADQVNEILIGSPAGQAGGKLGKPVSTPTVVKTTTKQVLTKNIDGVTHNVEEEVRNLGTGEVTYSTQEHKADATPTDLSGAYVTATAVTTRTATTHEDLGKNAKTEQLEEKTVATTRTHDPNKQQQRVVTQEVKTTATVTSGDQYQRRDSVSSTSSGDSGTPIDGPYDGASVVRTDNQKSPLFTTSATTGPHVESTRVVLGEDTPGFSGHGEIISTQTVSSKTRTVETITYKTERDGIVETRVEQKITIQSDGDPIDHDKALAEAIQEATAMNPDMTVEKIEIQQQTQ
For the molecule B10, the MAPPIT interaction score with GluRIIC was -0.379 (inactive).
